High-throughput results deposited in PubChem by several laboratories.
A1 inh: inhibitors of the anti-apoptotic protein A1, read as caspase activation; MEF A1-2A-BIM cells, Caspase-Glo 3/7 luminescence, 3 h; percent of clofoctol response, vehicle zero; caspase activation, % (concentration not given with the values); 330,000 tested, 0.066% active; AID 2462;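 active = over half of replicate activation scores above 10%, or exactly half above 10 with the replicate mean above 10; inconclusive = replicate mean below 10 yet half the replicates above 10; inactive = over half of replicates below 10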
CSC inhib: blocks cancer stem cells; 300,000 tested, 1.1% active; inhibition, % at 7.5 µM; cancer stem cell-like cells viability, luminescence; in the data active = inhibition above about 75%; inconclusive = no clear call, values can overlap the other calls; tested in HMLE shEcad cells
Mdm2 MdmX PPI: inhibitors of human Mdm2/MdmX interaction; O15151+Q00987; SaOS-2 split-luciferase Mdm2/MdmX complementation, luminescence; inhibition, % at 8 µM; 330,000 tested, 3% active; AID 485346;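 active = inhibition of at least 50% at 8 µM in the primary screen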
aSyn UTR inh: MLPCN primary screen, SNCA 5' untranslated region; inhibition, % (tested at 7.5 µM); 300,000 tested, 0.82% active; alpha-synuclein 5'UTR reporter, inhibitor activity; AID 1813; in the data active = inhibition above about 60%; inconclusive = no clear call, values can overlap the other calls;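 also: H4 neuroglioblastoma cells stably carrying SNCA 5'UTR luciferase fusion; 0% = DMSO wells and 100% = positive control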
Beta apoptosis: blocks beta cell apoptosis; INS-1E cytokine-induced death, ATP luminescence, 48 h; percent of positive-control rescue, neutral wells zero; protection from apoptosis, % (test concentration not listed); 300,000 tested, 0.8% active;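 active = Every replicate reaches about 75%, or at least half do and their mean reaches it too, limit read from the data; inconclusive = At least half of replicates reach the limit but their mean does not; inactive = Under half of replicates reach the limit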;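 also: 0% = cytokine-treated negative control wells and 100% = positive control rescue; higher means more ATP so stronger rescue from cytokine killing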
Mdm2 MdmX conf: confirmation of human Mdm2/MdmX interaction inhibitors. shares compounds with Mdm2 MdmX PPI. Mdm2-MdmX binding, luminescent assay. inhibition, % at 8 µM. 10,000 tested, 55% active. AID 489028; in the data active = inhibition above about 40%
Full FLuc ctr: counter-screen for Mdm2/MdmX inhibitors: full-length luciferase. shares compounds with Mdm2 MdmX PPI. SaOS-2 full-length luciferase counterscreen, luminescence. inhibition, % at 8 µM. 6,200 tested, 77% active. AID 504607;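 active = mean inhibition at 8 µM reaching about 37%, which flags the compound as non-specific, limit read from the data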;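 also: p53-null SaOS-2 cells with luciferase driven by a doxycycline-inducible promoter; compound on cells about two nights before reading with doxycycline added after day one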
The depositor's hits bear a star; ? = inconclusive; / = no result shown. Only some compounds are listed: those with a hit (about 4.1% of all), similar ones and a draw of the others.

SMILES	A1 inh	CSC inhib	Mdm2 MdmX PPI	aSyn UTR inh	Beta apoptosis	Mdm2 MdmX conf	Full FLuc ctr
COc1cc(OC)c2c(-c3cccc(-c4ccoc4)c3)cc(=O)oc2c1	/	/	49.1	/	/	/	/
COc1ccc2oc(C(=O)OC(C)C(=O)N3C(C)CCCC3C)c(C)c2c1 (stereo not given)	-0.3	5.3	11.1	/	1.3	/	/
COc1cc(NC(=O)c2ccccc2F)ccc1NC(=O)c1cc2ccccc2o1	13.8*	37.6	67.5*	-67.2	22.1	32.5	62.6*
Fc1cc(NC(=S)NCc2ccc(CNC(=S)Nc3ccc(Cl)c(F)c3)cc2)ccc1Cl	0.2	7.0	50.1*	22.1	16.2	5.2	/
CCOC(=O)N1CCN(S(=O)(=O)c2c(C(=O)N3CCCCC3)c(C)n(C)c2C)CC1	-1.5	6.3	11.5	-13.4	-11.8	/	/
O=c1[nH]c2ccc([N+](=O)[O-])cc2nc1/C=C(\O)c1ccccc1	-2.4	-9.8	80.7*	-38.2	30.5	-8.2	/
COc1ccccc1S(=O)(=O)Nc1cc(C)nn1-c1ccc(C)cc1	1.2	29.1	24.4	14.3	-3.1	/	/
COc1ccccc1N1CCN(CC(=O)Nc2ccc(CN3CCCCC3)cc2)CC1	-0.1	7.7	-13.2	17.5	-4.9	/	/
C[C@@]12C(=O)OC(=O)[C@]1(C)C1CCC2O1	3.2	109.2*	98.5*	/	78.9*	93.2*	51.8*
CC1Cc2ccccc2N1C(=O)CSc1nc2c(c(=O)n(C)c(=O)n2C)n1Cc1ccccc1 (stereo not given)	?	0.7	50.4*	25.4	19.6	34.1	/
CC(=O)NC12CC3CC(C1)CC(C(=O)N1CCN(S(=O)(=O)c4ccc(C(C)C)cc4)CC1)(C3)C2	1.2	44.1	-2.6	2.1	3.3	/	/
COc1cc(C#Cc2c(-c3cncn3C)n(C)c3ccc(-c4cc(OC)c(OC)c(OC)c4)cc23)cc(OC)c1	-0.9	61.6	95.7*	/	21.8	50.7*	61.6*
S=C(NCc1ccc2[nH]c3c(c2c1)CCCC3)Nc1ccccc1	/	/	70.5*	12.5	-8.3	14.8	/
CC1CN(S(=O)(=O)c2ccc(CN3C(=O)c4cccnc4C3=O)s2)c2ccccc2O1 (stereo not given)	0.2	8.1	13.4	12.8	-0.7	/	/
C/C(=C\c1ccc(C(=O)O)cc1)c1ccc2c(c1)C(C)(C)CCC2(C)C	0.7	100.7*	58.0*	/	-15.3	51.9*	43.6*
Cn1c(O)c(C2=c3ccccc3=NC2=O)[nH]c1=S	-0.1	-11.1	0.3	-34.4	5.3	/	/
Cc1ccc(NC(=O)CSCC(=O)N2CCN(C(=O)c3ccco3)CC2)cc1	1.0	5.4	19.9	/	2.5	/	/
CCS(=O)(=O)c1ncc(Cl)c(C(=O)Nc2ccc(S(=O)(=O)N(C)c3ccccc3)cc2)n1	12.5*	98.1*	98.1*	78.0*	105.2*	99.9*	51.5*
Cc1cccc(/C=N/NC(=O)c2cc(Br)ccc2O)n1	-2.0	4.3	5.0	-21.3	10.9	/	/
O=C(Nc1cnccn1)Nc1ccccc1Cl	-3.8	-19.3	6.3	-8.4	6.9	/	/
CCn1c2ccc(OC)cc2c2nc3ccccc3nc21	0.0	7.3	-12.4	15.3	12.0	/	/
O=[N+]([O-])c1cc(S(=O)(=O)C(F)(F)F)ccc1Sc1nc2ccccc2s1	1.0	101.0*	96.2*	-11.5	-5.0	10.2	/
CC(=O)C(C)n1c(CN(C)Cc2ccccc2)nc2c1c(=O)n(C)c(=O)n2C (stereo not given)	-0.4	-16.0	-8.5	6.6	2.9	/	/
CCS(=O)(=O)c1ccc(N=Nc2ccc(O)c3ncccc23)c(OC)c1	/	/	75.4*	78.1*	/	69.2*	31.8
COc1ccc(C2CC(=O)Oc3cc(C)c(Cl)c(C)c32)cc1 (stereo not given)	/	/	18.6	/	/	/	/
C=C1C(=O)O[C@@H]2[C@H]1[C@@H](OC(=O)/C(C)=C/C)C/C(C)=C\C(=O)/C=C(\C)[C@@H]2O	1.6	2.1	100.3*	-310.9	45.4	83.4*	51.4*
N#Cc1c(N2CCCCC2)nc(N2CCCCC2)c2c1CCN(Cc1ccccc1)C2	0.4	-0.8	52.9*	-3.5	?	24.2	/
COc1ccc(/C=C/c2nc3ccccc3c(=O)o2)cc1	-8.2	9.4	88.1*	101.5*	-5.6	83.8*	63.2*
